Hits are enriched below; roughly 2.2% of the tested compounds scored in any of these assays.
TROY signal inh = inhibitors of TROY-dependent NF-kB signaling; Q293 LMP1-TROYcd NF-kB luciferase reporter, 4 h; inhibition, % at 10 µM; actives 0.98% (n = 360,000);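 active = compounds whose plate-normalised and pattern-corrected inhibition of the luciferase reporter signal at the single screening dose is 50% or more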
LGR2 antag = Drosophila LGR2 receptor signaling inhibition; HEK293 LGR2, CRE-luciferase, bursicon-stimulated, 4 h; inhibition, % at 9.99 µM; actives 0.35% (n = 380,000); AID 720647;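 active = drop in luminescence signal, shown as inhibition above about 50% in the replicate tests, limit read from the data, passing the limit was not always enough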;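 note: agonist challenge used bursicon conditioned medium at about half maximal strength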
HSP90 inh = inhibitors of HSP90 luciferase refolding in rabbit reticulocyte lysate; luciferase refolding luminescence, 3 h; inhibition, % at 5.6 µM; actives 0.91% (n = 290,000);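 active = inhibition above the screen-wide mean plus 3 SD, computed separately per campaign, cut at about 16% in these data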;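 note: 0% = DMSO wells and 100% = 60 µM geldanamycin wells; inhibitors lower the luminescence because luciferase stays unfolded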
TWEAK-Fn14 inh = TWEAK-Fn14 signaling inhibition. inhibition, % at 10 µM. TWEAK-stimulated Fn14 reporter cells, luciferase luminescence, 8 h. actives 2% (n = 360,000); in the data active = inhibition above about 50%
Active calls of the source: *; ? = inconclusive; nt = no result shown; ! = not confirmed by another sample.

SMILES | TROY signal inh | LGR2 antag | HSP90 inh | TWEAK-Fn14 inh
Fc1ccc(-c2nc(-c3cccs3)no2)cc1 | -63 | -87 | 0 | -14
CCc1ccc(NCc2nc3ccccc3c(=O)[nH]2)cc1 | 67* | nt | 2 | 30
O=C(Cc1cccnc1)N1CC2(C1)[C@H](c1ccccc1)[C@H](CO)N2C(=O)C1CCCCC1 | nt | 11 | nt | nt
COC(=O)c1cc(OC)c(OC)cc1NC(=S)NC(=O)c1ccco1 | 7 | 13 | -3 | 74*
CC(O)CNc1ncnc2nc[nH]c12 (stereo not drawn) | 6 | nt | -4 | 4
Cc1nc(Sc2nnnn2C)c2c3c(sc2n1)CCC3 | 23 | nt | 3 | 78*
COc1ccc(C=C2CCc3ccccc3C2=O)cc1 | 61* | 4 | nt | 94*
Cn1c(CC(=O)Nc2ccccc2F)nnc1SCC(=O)NC1=NCCS1 | 5 | 12 | -3 | 53*
C(=C\c1ccccc1)/CN1CCN(C(c2cc3ccccc3o2)c2nnnn2-c2ccc3c(c2)OCCO3)CC1 (stereo not drawn) | 0 | -4 | nt | 69*
Cc1ccc(Cl)cc1NC(=O)COC(=O)C12CC3CC(CC(C3)C1)C2 | 4 | nt | 8 | 67*!
C[C@@H]1CN([C@H](C)CO)C(=O)Cc2cc(NC(=O)c3ccncc3)ccc2O[C@H]1CN(C)C | nt | -19 | nt | nt
COc1ccc(/C=N/NC(=O)c2nc(-c3ccccc3)cc(-c3ccccc3)n2)cc1O | -31 | 14 | 3 | 54*
O=S(=O)(NC1CC1)c1ccc(Cl)cc1F | 2 | -10 | 0 | 99*
NC1=NS(=O)(=O)NC1c1cccc(F)c1 (stereo not drawn) | 3 | nt | -2 | -3
CC(C)(C)OC(=O)NCCCCCNC(=O)c1nc[nH]c1C(=O)NCC(=O)OCc1ccccc1 | 27 | 85* | nt | 22
COc1ccc(-n2nnnc2C(c2cc3ccccc3o2)N2CCN(C/C=C/c3ccccc3)CC2)cc1 (stereo not drawn) | 14 | -5 | nt | 14
O=C(Nc1ccccc1)c1nc[nH]c1C(=O)NCCCCCCNC(=O)c1[nH]cnc1C(=O)Nc1ccccc1 | 26 | nt | nt | 69*
COc1ccc(/C(N)=N/OC(=O)c2cccc([N+](=O)[O-])c2C)cc1 | -42 | 19 | 1 | -20
Cc1ccc(NC(=O)CNC(=O)c2ccco2)cc1Cl | -12 | -34 | -4 | -4
O=C(c1cnccn1)N1CC(=O)N2[C@H](CO)[C@@H](c3ccc(C4=CCCCC4)cc3)[C@@H]2C1 | nt | -6 | nt | nt
CC(=NNc1nc2ccccc2o1)c1ncccn1 | 15 | 4 | nt | 103*
O=C(NCc1ccc2c(c1)OCO2)c1cccc(F)c1 | nt | nt | 5 | 82*
O=C(Nc1ccccc1)C1=C(c2ccccc2)S(=O)(=O)CCS1(=O)=O | 87* | 100* | 1 | 88*
CCOc1ccc(CNc2ccc(N3CCCC3)cc2)cc1 | 40 | nt | 6 | 55*
Cc1ccc(Sc2c([N+](=O)[O-])c(=O)n(C)c3ccccc23)cc1 | 68* | -2 | 4 | -102
SMILES | TROY signal inh | LGR2 antag | HSP90 inh | TWEAK-Fn14 inh
CC(=O)Oc1ccc2ccccc2c1C(NC(=O)Cc1ccccc1)c1ccc(Cl)cc1 (stereo not drawn) | 36 | nt | 2 | 55*
COC(=O)c1ccc(COc2ccc(C)c(C)c2)o1 | -52 | -113 | 17* | -31
O=C(C[C@@H]1CC[C@@H]2NC[C@H](O)COC[C@H]2O1)Nc1ccc(-c2ccccc2)cc1 | nt | -18 | nt | nt
CCCc1nc(SCC(=O)N2CCC(Cc3ccccc3)CC2)c2c(=O)n(C)c(=O)n(C)c2n1 | 83* | 17* | 1 | 61*
COc1ccc(OCC(=O)N2CCN(c3nnc(-c4ccc(C)cc4)c4ccccc34)CC2)cc1 | 59* | 59* | 1 | -2
CC(C)(C)NC(=O)CN(Cc1ccccc1)S(=O)(=O)c1ccccc1 | 4 | 34 | -1 | 54*
CCOc1ccccc1/C=N/n1nnnc1N | -10 | -12 | 3 | 74*
O=C(CSc1ncccc1-c1nc2ccccc2[nH]1)N1CCCCC1 | 45 | 22 | 5 | 58*
C[C@@H]1CN([C@H](C)CO)C(=O)c2cc(NC(=O)NC3CCCCC3)ccc2O[C@@H]1CN(C)Cc1ccc(Oc2ccccc2)cc1 | nt | -19 | nt | nt
CCCCn1c(NC(=O)c2ccco2)c(S(=O)(=O)c2ccc(C)cc2)c2nc3ccccc3nc21 | 66* | 1 | 7 | 72*
c1ccc2c(c1)c1ccccc1n2CN1CCOCC1 | nt | nt | 3 | 75*
Cc1cccc(CC(=O)Nc2cccnc2)c1 | -4 | -1 | -1 | 103*
Cc1cc(C(=O)Nc2ccc(Cl)cc2)c(C)n1Cc1cccs1 | 51* | -16 | 16* | 60*
C(=NN1CCCCCC1)c1ccc2ccccc2n1 | 87* | 98* | nt | 104*
CO[C@H]1CN(C)C(=O)c2ccc(NC(=O)C3CCCC3)cc2OC[C@H](C)N(C)C[C@H]1C | nt | -3 | nt | nt
COCC(=O)N1[C@H](CO)[C@@H](c2ccccc2)C12CN(C(=O)c1ccccc1)C2 | nt | 13 | nt | nt
S=C1NCN(CCc2ccccc2)CN1Cc1ccccc1 | 13 | 5 | 6 | 96*
CCCNC(=O)N1CC2(CN(S(=O)(=O)CC)C2)c2c(n(C)c3cc(OC)ccc23)[C@H]1CO | nt | 0 | nt | nt
COc1ccc(N=C(NN)c2ccc3ccccc3n2)cc1 | 91* | nt | 16 | 101*
CNC[C@@H]1Oc2c(NC(=O)Nc3ccc(OC)cc3)cccc2C(=O)N([C@@H](C)CO)C[C@H]1C | nt | -19 | nt | nt
Cc1ccc(S(=O)(=O)Nc2ccc3c(c2)C(=O)N([C@H](C)CO)C[C@@H](C)[C@H](CN(C)C(=O)C2CCCCC2)OCCCC[C@H](C)O3)cc1 | nt | 5 | nt | nt
O=C(C[C@H]1CC[C@H]2[C@@H](COC[C@@H](O)CN2C(=O)Nc2ccccc2)O1)NCCc1ccncc1 | nt | -19 | nt | nt
Cc1cc(Cl)ccc1OCC(=O)OCC(=O)Nc1ccc(Cl)cn1 | -16 | -16 | nt | -3
COc1cc(/C=C/c2noc(-c3ccccc3O)n2)cc(OC)c1OC | -33 | -66 | -2 | -59
COCCNc1nc(Oc2cccc(F)c2)c2sccc2n1 | -5 | -12 | nt | 13
SMILES | TROY signal inh | LGR2 antag | HSP90 inh | TWEAK-Fn14 inh
COC(=O)N1C(=O)[C@](c2ccccc2)(C2CCCC2)N1C(=O)OC | 30 | 20 | -1 | 47
COC(=O)c1c(C)oc2ccc(N(C(=O)c3ccncc3)S(=O)(=O)c3ccc4ccccc4c3)cc12 | 53* | 40 | 3 | 57*
O=C(C[C@@H]1CC[C@@H]2[C@H](COC[C@@H](O)CN2C(=O)Nc2cccc(Cl)c2)O1)N1CCCCC1 | nt | -10 | nt | nt
C[C@H](CO)N1C[C@H](C)[C@@H](CN(C)S(=O)(=O)c2ccccc2)Oc2ccc(NC(=O)C3CC3)cc2CC1=O | nt | 7 | nt | nt
CC(SCc1cn2cc(Cl)ccc2n1)C(=O)O (stereo not drawn) | nt | nt | 2 | 76*
CC(=C/c1ccccc1)/C=N/NC(=O)c1ccccn1 | -12 | ? | 17* | 44
COc1ccc2c3c(cccc13)C(=O)CC2 | 28 | 30 | 5 | 63*
Fc1nc(F)c(F)c(NCCCNc2c(F)c(F)nc(F)c2F)c1F | 50* | 9 | -6 | 10
